Unmarked numbers belong to inactive results.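 The calls were made as follows: active = curve rank above 3; inactive = curve rank 0.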
test system: KeratinoSens (HaCaT ARE-luciferase) cells; test: Nrf2/ARE luciferase activation call in qHTS KeratinoSens assay (1 = active, 0 = inactive)

Structure (SMILES) | Nrf2/ARE luciferase activation call
Cc1cc(C)[nH]c(=O)n1.O=C(Nc1ccc([N+](=O)[O-])cc1)Nc1ccc([N+](=O)[O-])cc1 | not active ARE inducer (skin sensitizer alert)
C[C@H](N)[C@H](O)c1cccc(O)c1.O=C(O)[C@@H](O)[C@@H](O)C(=O)O | not active ARE inducer (skin sensitizer alert)
Cc1ccccc1C(OCCN(C)C)c1ccccc1.O=C(O)CC(O)(CC(=O)O)C(=O)O (configuration not stated) | not active ARE inducer (skin sensitizer alert)
CC1(C)S[C@@H]2[C@H](NC(=O)Cc3ccccc3)C(=O)N2[C@H]1C(=O)O.CC1(C)S[C@@H]2[C@H](NC(=O)Cc3ccccc3)C(=O)N2[C@H]1C(=O)O.c1ccc(CNCCNCc2ccccc2)cc1 | not active ARE inducer (skin sensitizer alert)
CC(C)NCC(O)COc1ccc(COCCOC(C)C)cc1.CC(C)NCC(O)COc1ccc(COCCOC(C)C)cc1.O=C(O)/C=C/C(=O)O (configuration not stated) | not active ARE inducer (skin sensitizer alert)
CC[n+]1ccccc1.O=S(=O)([O-])C(F)(F)F | not active ARE inducer (skin sensitizer alert)
O=C(O)/C=C/C(=O)O.OCCOCCN1CCN(C2=Nc3ccccc3Sc3ccccc32)CC1.OCCOCCN1CCN(C2=Nc3ccccc3Sc3ccccc32)CC1 | not active ARE inducer (skin sensitizer alert)

Reference: the supplement of paper PMC10933113
